# Assay results: PubChem BioAssay (EPA / NIEHS)
# Several values for one entry are separate records, joined by “and”; a condition that tells them apart may be missing. Equal values may be shown once. Inconclusive results are not listed. The source holds several records for some structures; these can differ, active in one and inactive in another. Activity calls are given as the source filed them. How the source made its calls, unless noted: active means hit-call score of the fitted dose curve at least 0.9, where 1 is the maximum; inconclusive means response in the unintended direction; inactive means score below 0.9.
# Columns and labels:
# [1] = target: Peroxisome proliferator-activated receptor gamma (Homo sapiens) (UniProt P37231); test: ATG_hPPARg_XSP2: Attagene TRANS-FACTORIAL Multi-Species (XSP2) HepG2 Assay for human Peroxisome Proliferator-activated Receptor gamma (PPARg) (AID 2283829);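 further: actives raise reporter mRNA above DMSO so AC50 reflects PPARg activation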
# Outline: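 Reporter transcripts were measured by RT-PCR, fluorescent labeling, HpaI digestion and capillary electrophoresis, relative to DMSO, 24 h post-dosing. Transiently transfected HepG2 expressed NR-Gal4 chimeras regulating GAL4-UAS reporters; medium contained 3 nM 6-alpha-fluorotestosterone plus 1.5 nM norgestrel.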
# [2] = target: mouse Peroxisome Proliferator-activated Receptor gamma (PPARg), Pparg (gene 19016) (UniProt P37238); test: ATG_mPPARg_XSP2: Attagene TRANS-FACTORIAL Multi-Species (XSP2) HepG2 Assay for mouse Peroxisome Proliferator-activated Receptor gamma (PPARg) (AID 2283830);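 further: hits are gains in reporter mRNA above DMSO so AC50 marks activation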
# Outline: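 Multiplexed TRANS reporter readout: after 24 h chemical exposure of transfected HepG2 cells (with 3 nM 6-alpha-fluorotestosterone, 1.5 nM norgestrel present), RNA reverse-transcribed, amplified, 6-FAM-labelled and resolved by capillary electrophoresis; mouse PPARg-Gal4 induction scored against DMSO.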
# [3] = target: Nuclear receptor subfamily 1 group I member 2 (Mus musculus) (UniProt O54915); test: ATG_mPXR_XSP2: Attagene TRANS-FACTORIAL Multi-Species (XSP1) HepG2 Assay for mouse Pregnane X Receptor (PXR) (AID 2283831)
# Outline: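 Reporter transcripts measured after 24 h dosing by RT-PCR with 6-FAM labelling, HpaI digestion and capillary electrophoresis. Transiently transfected HepG2 with NR-Gal4 chimeras; increase over DMSO baseline scored.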
# [4] = test system: zebrafish Peroxisome Proliferator-activated Receptor gamma (PPARg), gene 557037; test: ATG_zfPPARg_XSP2: Attagene TRANS-FACTORIAL Multi-Species (XSP2) HepG2 Assay for zebrafish Peroxisome Proliferator-activated Receptor gamma (PPARg) (AID 2283833);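 further: reporter mRNA from a zebrafish PPARg GAL4 chimera measured by RT-PCR and capillary electrophoresis; actives increase reporter signal over DMSO so AC50 reflects activation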
# Outline: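 After 24 h chemical exposure, RNA from transiently transfected HepG2 (chimeric NR-Gal4 TRANS reporters) was reverse-transcribed, PCR-amplified, 6-FAM-labelled, HpaI-cut and sized by capillary electrophoresis. Induction was scored in the positive direction relative to DMSO.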
# [5] = test system: turtle Thyroid Hormone Receptor, alpha (TRa), gene 101949057; test: ATG_trTRa_XSP2: Attagene TRANS-FACTORIAL Multi-Species (XSP1) HepG2 Assay for turtle Thyroid Hormone Receptor, alpha (TRa) (AID 2283834);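 further: hits raise reporter mRNA over the DMSO baseline so AC50 marks activators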
# Outline: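 Turtle TRa-Gal4 chimera activity in transfected human HepG2 cells: reporter transcripts quantified by RT-PCR, 6-FAM labelling and capillary electrophoresis 24 h post-dosing; positive direction versus DMSO, medium containing 3 nM 6-alpha-fluorotestosterone and 1.5 nM norgestrel.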
# [6] = ATG_M_61_XSP2: Attagene TRANS-FACTORIAL Multi-Species (XSP2) HepG2 Assay for M61 Transcription Factor (Internal Marker) (AID 2283835; active means hit-call score of the fitted dose curve at least 0.9, where 1 is the maximum; inactive means score below 0.9;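 further: active means a rise in signal above the DMSO baseline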)
# Outline: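 Internal background marker, read as RT-PCR/capillary-electrophoresis reporter mRNA 24 h post-dose in transiently transfected HepG2 cells. Androgen receptor stimulated with 3 nM 6-alpha-fluorotestosterone plus 1.5 nM norgestrel; gain of signal versus DMSO analysed.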
# [7] = target: zebrafish Thyroid Hormone Receptor beta (TRb), thrb (gene 30607) (UniProt Q9PVE4); test: ATG_zfTRb_XSP2: Attagene TRANS-FACTORIAL Multi-Species (XSP1) HepG2 Assay for zebrafish Thyroid Hormone Receptor beta (TRb) (AID 2283836);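 on AC50: potency for induction of reporter signal above DMSO so agonist direction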
# Outline: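 Multiplexed trans-activation in HepG2 cells, 24 h treatment, with reporter mRNA read by RT-PCR and capillary electrophoresis. Gain-of-signal against DMSO.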
# [8] = target: human Thyroid hormone Receptor alpha (TRa), THRA (gene 7067) (UniProt P10827); test: ATG_hTRa_XSP2: Attagene TRANS-FACTORIAL Multi-Species (XSP2) HepG2 Assay for human Thyroid hormone Receptor alpha (TRa) (AID 2283838)
# Outline: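 Gain-of-signal in reporter mRNA, relative to DMSO, after 24 h dosing of transfected HepG2; quantitation by RT-PCR fragment analysis on capillary electrophoresis.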
# [9] = target: frog Thyroid hormone Receptor alpha (TRa), thra-a (gene 397942) (UniProt P15204); test: ATG_frTRa_XSP2: Attagene TRANS-FACTORIAL Multi-Species (XSP2) HepG2 Assay for frog Thyroid hormone Receptor alpha (TRa) (AID 2283839);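 on AC50: AC50 reflects induction of frog TRa-driven reporter mRNA above DMSO baseline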
# Outline: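 Reporter transcripts were measured by RT-PCR with capillary electrophoresis after 24 h dosing of HepG2 carrying transiently transfected multi-reporter units, including a chimeric frog TRa-GAL4 construct. Activity was taken as increase over DMSO vehicle.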
# [10] = target: human Thyroid hormone Receptor beta (TRb), THRB (gene 7068) (UniProt P10828); test: ATG_hTRb_XSP2: Attagene TRANS-FACTORIAL Multi-Species (XSP2) HepG2 Assay for human Thyroid hormone Receptor beta (TRb) (AID 2283840);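 further: actives raise reporter mRNA so potency reflects agonist-like gain of signal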
# Outline: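 Activity of exogenous human TRb–Gal4 fusion measured by reporter mRNA from RT-PCR and capillary electrophoresis, 24 h after dosing transfected HepG2. 6-alpha-fluorotestosterone (3 nM) and norgestrel (1.5 nM) present. Gain-of-signal fit relative to DMSO.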
# [11] = CPHEA_Stoker_NIS_Cytotoxicity: Cytotoxicity Assessment for CPHEA's Radioactive Iodide Uptake (RAIU) Assay for Sodium/Iodide Symporter (NIS) Inhibition, Stoker and Laws Labs (AID 2283897);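 on AC50: active means loss of ATP signal versus DMSO meaning cytotoxicity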
# Outline: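 ATP luminescence (Cell Titer Glo) measured viability, with loss of signal normalized to DMSO controls. Cells: hNIS-HEK293T-EPA, seeded 40 hours prior. Dosing: 0.001–100uM, 2 hours, room temperature, uptake buffer pH 7.4.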
# [12] = test system: frog Estrogen Receptor (ER2), gene 100174814; test: ATG_frER2_XSP2: Attagene TRANS-FACTORIAL Multi-Species (XSP2) HepG2 Assay for frog Estrogen Receptor (ER2) (AID 2283828)
# Outline: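 Read-out: reporter transcript levels by RT-PCR with 6-FAM primer extension, HpaI digestion and capillary electrophoresis, scored as induction over DMSO control. Transfected HepG2 carrying Xenopus ER2–GAL4 chimera; compounds incubated 24 h.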
# [13] = target: zebrafish Thyroid Hormone Receptor alpha (TRa), thraa (gene 30670) (UniProt Q98867); test: ATG_zfTRa_XSP2: Attagene TRANS-FACTORIAL Multi-Species (XSP1) HepG2 Assay for zebrafish Thyroid Hormone Receptor alpha (TRa) (AID 2283832);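 further: actives raise zebrafish TRa-Gal4 reporter transcript above DMSO baseline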
# Outline: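 Multiplexed TRANS reporter format in HepG2; the medium also contained 3 nM 6-alpha-fluorotestosterone and 1.5 nM norgestrel. Reporter mRNA after 24 h read by RT-PCR and capillary electrophoresis, scored as induction over DMSO.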
# [14] = target: Estrogen receptor (Homo sapiens) (UniProt P03372); test: ATG_hERa_XSP2: Attagene TRANS-FACTORIAL Multi-Species (XSP2) HepG2 Assay for human Estrogen Receptor (ERa) (AID 2283827)
# Outline: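 Trans-activation of exogenous human ERa-Gal4 chimera read in HepG2 as reporter transcript after 24 h exposure; medium included 3 nM 6-alpha-fluorotestosterone and 1.5 nM norgestrel. Quantified by RT-PCR with capillary electrophoresis, positive-direction fitting against DMSO.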
# [15] = ATG_XTT_Cytotoxicity_XSP2: Cytotoxicity Assessment in the Attagene TRANS-FACTORIAL Multi-Species (XSP2) HepG2 Assay (AID 2283837)
# Outline: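 XTT-based cell number read-out in human HepG2 liver cells carrying transfected reporter units, measured 24 h after chemical dosing. Activity is signal loss versus DMSO baseline.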
# [16] = CEETOX_H295R_OHPREG_noMTC: CeeTox H295R High-throughput Steroidogenesis Assay for OH-Pregnenolone (OHPREG), maximum tolerated concentration (MTC) filtered results only (AID 2283912; active means hit-call score of the fitted dose curve at least 0.9, where 1 is the maximum; inactive means score below 0.9); conditions: actives raise or lower the signal
# Outline: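 Medium 17alpha-hydroxypregnenolone quantified by reverse-phase HPLC-MS/MS after 48 h chemical exposure of forskolin-prestimulated (10 uM, 48 h) H295R, 0.1% DMSO final. Fitting bidirectional relative to DMSO; no maximum-tolerated-concentration filtering applied.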
# [17] = CEETOX_H295R_OHPROG_noMTC: CeeTox H295R High-throughput Steroidogenesis Assay for OH-Progesterone (OHPROG), maximum tolerated concentration (MTC) filtered results only (AID 2283914; active means hit-call score of the fitted dose curve at least 0.9, where 1 is the maximum; inactive means score below 0.9); conditions: actives raise or lower the signal
# Outline: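 After 48 h forskolin (10 uM) prestimulation, H295R adrenal cells received test chemical in 0.1% DMSO for 48 h. Medium 17alpha-hydroxyprogesterone was MTBE-extracted and measured by HPLC-MS/MS; gain or loss relative to DMSO, no MTT-based MTC filtering.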
# [18] = CEETOX_H295R_ANDR_noMTC: CeeTox H295R High-throughput Steroidogenesis Assay for Androstenedione (ANDR), maximum tolerated concentration (MTC) filtered results only (AID 2283915; active means hit-call score of the fitted dose curve at least 0.9, where 1 is the maximum; inactive means score below 0.9); conditions: actives raise or lower the signal
# Outline: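 Androstenedione secreted into medium was measured by LC-MS/MS after MTBE extraction. Human adrenal H295R cells received 10 uM forskolin for 48 h before 48 h chemical exposure (0.1% DMSO). Gain or loss fitted against DMSO, including concentrations above the MTT-derived MTC.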
# [19] = CEETOX_H295R_PROG_noMTC: CeeTox H295R High-throughput Steroidogenesis Assay for Progesterone (PROG), maximum tolerated concentration (MTC) filtered results only (AID 2283920; active means hit-call score of the fitted dose curve at least 0.9, where 1 is the maximum; inactive means score below 0.9); conditions: actives raise or lower the signal
# Outline: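 Progesterone secreted into medium was measured by HPLC-MS/MS after MTBE extraction, following 48 h chemical exposure (0.1% DMSO) of forskolin-prestimulated (10 uM, 48 h) H295R adrenal cells. Gain or loss fitted against DMSO; no MTC filtering.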
# [20] = CEETOX_H295R_TESTO_noMTC: CeeTox H295R High-throughput Steroidogenesis Assay for Testosterone (TESTO), maximum tolerated concentration (MTC) filtered results only (AID 2283924; active means hit-call score of the fitted dose curve at least 0.9, where 1 is the maximum; inactive means score below 0.9); conditions: actives raise or lower the signal
# Outline: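 Medium testosterone, measured by HPLC-MS/MS after liquid-liquid extraction, was fitted in both directions relative to DMSO without MTC filtering. Adrenal H295R cells received 48 h chemical exposure (0.1% DMSO final) after 48 h forskolin (10 uM) prestimulation; viability by MTT.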
# Sequence of frog Thyroid hormone Receptor alpha (TRa), thra-a (gene 397942) (P15204 whole entry, looked up, the tested form may be a part): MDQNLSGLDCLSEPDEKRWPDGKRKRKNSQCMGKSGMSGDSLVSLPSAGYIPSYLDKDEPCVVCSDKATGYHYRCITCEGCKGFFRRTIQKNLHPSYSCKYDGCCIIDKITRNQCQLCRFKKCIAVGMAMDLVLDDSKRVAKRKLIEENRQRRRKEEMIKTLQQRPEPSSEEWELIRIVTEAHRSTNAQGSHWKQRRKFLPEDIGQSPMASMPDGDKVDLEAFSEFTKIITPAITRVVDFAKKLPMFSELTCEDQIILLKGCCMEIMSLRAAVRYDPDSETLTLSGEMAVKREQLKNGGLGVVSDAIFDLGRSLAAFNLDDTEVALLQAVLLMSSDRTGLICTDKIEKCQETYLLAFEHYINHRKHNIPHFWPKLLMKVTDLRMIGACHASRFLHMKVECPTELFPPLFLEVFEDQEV
# Sequence of human Thyroid hormone Receptor alpha (TRa), THRA (gene 7067) (P10827 whole entry, looked up, the tested form may be a part): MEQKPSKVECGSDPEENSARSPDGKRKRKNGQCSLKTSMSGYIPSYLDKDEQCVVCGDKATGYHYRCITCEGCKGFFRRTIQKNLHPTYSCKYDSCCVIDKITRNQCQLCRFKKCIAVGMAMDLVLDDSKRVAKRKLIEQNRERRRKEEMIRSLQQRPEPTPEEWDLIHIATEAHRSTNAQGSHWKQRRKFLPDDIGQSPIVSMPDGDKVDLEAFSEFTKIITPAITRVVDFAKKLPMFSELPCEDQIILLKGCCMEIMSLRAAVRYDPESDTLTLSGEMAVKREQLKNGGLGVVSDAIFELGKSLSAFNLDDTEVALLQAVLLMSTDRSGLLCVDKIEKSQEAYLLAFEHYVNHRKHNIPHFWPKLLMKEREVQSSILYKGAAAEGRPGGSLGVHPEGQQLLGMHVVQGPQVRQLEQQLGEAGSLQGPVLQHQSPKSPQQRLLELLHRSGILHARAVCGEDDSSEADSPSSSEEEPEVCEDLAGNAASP
# Sequence of human Thyroid hormone Receptor beta (TRb), THRB (gene 7068) (P10828 whole entry, looked up, the tested form may be a part): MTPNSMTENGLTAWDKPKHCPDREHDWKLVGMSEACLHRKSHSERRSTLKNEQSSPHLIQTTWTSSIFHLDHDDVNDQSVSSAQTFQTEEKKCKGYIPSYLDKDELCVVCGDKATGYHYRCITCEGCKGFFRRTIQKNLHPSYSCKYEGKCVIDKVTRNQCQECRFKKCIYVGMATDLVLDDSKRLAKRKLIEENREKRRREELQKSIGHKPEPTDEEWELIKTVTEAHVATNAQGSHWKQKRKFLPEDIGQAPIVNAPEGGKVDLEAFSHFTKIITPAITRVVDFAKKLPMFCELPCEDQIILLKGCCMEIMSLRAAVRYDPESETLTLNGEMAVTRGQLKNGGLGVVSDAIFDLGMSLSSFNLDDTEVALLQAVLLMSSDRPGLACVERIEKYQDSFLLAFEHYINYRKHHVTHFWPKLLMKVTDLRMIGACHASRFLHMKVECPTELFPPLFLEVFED
# Sequence of mouse Peroxisome Proliferator-activated Receptor gamma (PPARg), Pparg (gene 19016) (P37238 whole entry, looked up, the tested form may be a part): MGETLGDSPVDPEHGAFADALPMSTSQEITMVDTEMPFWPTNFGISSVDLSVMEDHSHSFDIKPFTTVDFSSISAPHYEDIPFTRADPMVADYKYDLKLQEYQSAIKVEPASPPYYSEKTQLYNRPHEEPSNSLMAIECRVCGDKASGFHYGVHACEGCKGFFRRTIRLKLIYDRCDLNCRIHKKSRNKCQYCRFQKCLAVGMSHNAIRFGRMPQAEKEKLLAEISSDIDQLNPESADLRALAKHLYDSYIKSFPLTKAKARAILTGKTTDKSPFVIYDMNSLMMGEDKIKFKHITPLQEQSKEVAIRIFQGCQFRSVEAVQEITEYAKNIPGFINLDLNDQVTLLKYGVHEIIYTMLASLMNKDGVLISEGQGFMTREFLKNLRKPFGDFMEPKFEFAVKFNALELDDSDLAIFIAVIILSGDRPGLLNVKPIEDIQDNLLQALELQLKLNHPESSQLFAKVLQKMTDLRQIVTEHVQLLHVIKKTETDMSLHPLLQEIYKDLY
# Sequence of Peroxisome proliferator-activated receptor gamma (Homo sapiens) (P37231 whole entry, looked up, the tested form may be a part): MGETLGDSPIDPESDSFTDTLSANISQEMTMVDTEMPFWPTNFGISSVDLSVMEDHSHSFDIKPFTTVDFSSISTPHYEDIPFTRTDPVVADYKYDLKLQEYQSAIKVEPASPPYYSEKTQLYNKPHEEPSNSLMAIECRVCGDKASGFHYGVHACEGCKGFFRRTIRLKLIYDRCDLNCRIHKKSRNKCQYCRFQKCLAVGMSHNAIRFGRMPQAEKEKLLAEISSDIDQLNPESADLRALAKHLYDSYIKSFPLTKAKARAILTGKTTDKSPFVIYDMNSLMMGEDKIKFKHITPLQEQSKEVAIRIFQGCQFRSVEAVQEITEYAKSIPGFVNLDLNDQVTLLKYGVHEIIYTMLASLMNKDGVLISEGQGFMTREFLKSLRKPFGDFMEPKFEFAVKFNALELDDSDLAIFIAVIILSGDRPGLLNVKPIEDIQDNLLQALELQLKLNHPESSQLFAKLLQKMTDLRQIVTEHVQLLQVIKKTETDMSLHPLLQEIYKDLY
# Sequence of zebrafish Thyroid Hormone Receptor beta (TRb), thrb (gene 30607) (Q9PVE4 whole entry, looked up): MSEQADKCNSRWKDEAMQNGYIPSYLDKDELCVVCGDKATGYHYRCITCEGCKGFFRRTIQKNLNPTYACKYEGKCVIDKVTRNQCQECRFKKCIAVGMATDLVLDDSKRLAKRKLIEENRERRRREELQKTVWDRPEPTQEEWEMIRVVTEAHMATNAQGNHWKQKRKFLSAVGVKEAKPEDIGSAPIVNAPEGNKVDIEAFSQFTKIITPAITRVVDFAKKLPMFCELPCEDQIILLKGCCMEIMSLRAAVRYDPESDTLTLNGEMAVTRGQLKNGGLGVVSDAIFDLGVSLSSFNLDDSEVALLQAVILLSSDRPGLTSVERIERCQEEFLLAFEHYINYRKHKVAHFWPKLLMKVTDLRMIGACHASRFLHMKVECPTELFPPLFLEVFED
# Sequence of Nuclear receptor subfamily 1 group I member 2 (Mus musculus) (O54915 whole entry, looked up, the tested form may be a part): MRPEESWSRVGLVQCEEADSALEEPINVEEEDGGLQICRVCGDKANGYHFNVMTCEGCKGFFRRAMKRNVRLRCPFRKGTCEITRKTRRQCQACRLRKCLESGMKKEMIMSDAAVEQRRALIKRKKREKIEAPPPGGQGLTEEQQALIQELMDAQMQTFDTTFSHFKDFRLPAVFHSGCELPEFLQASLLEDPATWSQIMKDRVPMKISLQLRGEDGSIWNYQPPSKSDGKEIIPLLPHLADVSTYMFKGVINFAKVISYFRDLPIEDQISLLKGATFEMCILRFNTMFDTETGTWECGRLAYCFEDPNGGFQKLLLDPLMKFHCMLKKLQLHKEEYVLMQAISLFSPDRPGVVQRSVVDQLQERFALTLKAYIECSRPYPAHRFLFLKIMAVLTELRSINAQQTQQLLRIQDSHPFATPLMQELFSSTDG
# Sequence of zebrafish Thyroid Hormone Receptor alpha (TRa), thraa (gene 30670) (Q98867 whole entry, looked up, the tested form may be a part): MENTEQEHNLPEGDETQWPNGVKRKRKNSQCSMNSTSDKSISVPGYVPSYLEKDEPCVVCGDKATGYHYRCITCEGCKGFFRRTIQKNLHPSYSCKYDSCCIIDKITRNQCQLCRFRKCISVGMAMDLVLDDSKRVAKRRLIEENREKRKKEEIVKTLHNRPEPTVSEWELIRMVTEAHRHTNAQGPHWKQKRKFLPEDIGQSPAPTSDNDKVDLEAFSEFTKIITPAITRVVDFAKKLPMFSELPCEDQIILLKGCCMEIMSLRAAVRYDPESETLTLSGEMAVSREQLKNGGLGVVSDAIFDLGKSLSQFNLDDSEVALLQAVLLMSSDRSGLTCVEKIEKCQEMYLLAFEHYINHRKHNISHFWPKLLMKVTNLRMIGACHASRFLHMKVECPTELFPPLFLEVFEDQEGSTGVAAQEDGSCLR
# Sequence of Estrogen receptor (Homo sapiens) (P03372 whole entry, looked up, the tested form may be a part): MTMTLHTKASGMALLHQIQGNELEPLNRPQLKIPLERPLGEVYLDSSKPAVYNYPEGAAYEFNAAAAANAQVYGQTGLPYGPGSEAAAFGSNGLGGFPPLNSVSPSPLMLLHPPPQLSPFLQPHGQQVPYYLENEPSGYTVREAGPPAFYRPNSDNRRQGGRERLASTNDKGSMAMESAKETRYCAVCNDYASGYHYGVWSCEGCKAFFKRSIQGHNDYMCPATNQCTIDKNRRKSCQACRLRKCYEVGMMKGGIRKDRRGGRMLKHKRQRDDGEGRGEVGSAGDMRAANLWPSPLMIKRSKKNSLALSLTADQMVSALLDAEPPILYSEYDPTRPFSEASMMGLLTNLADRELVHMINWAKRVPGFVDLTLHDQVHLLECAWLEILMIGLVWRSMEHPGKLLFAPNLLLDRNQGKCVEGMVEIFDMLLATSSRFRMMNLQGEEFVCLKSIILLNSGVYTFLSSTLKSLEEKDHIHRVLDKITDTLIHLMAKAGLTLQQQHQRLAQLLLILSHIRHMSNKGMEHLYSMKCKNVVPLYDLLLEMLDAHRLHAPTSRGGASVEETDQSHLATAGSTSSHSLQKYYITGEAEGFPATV
smiles,measurement,setting,value
CCOP(=S)(OCC)Oc1ccc2c(C)c(Cl)c(=O)oc2c1,AC50,[1],27 µM (active)
same,AC50,[2],5.43 µM (active)
same,AC50,[3],9.08 nM (active)
same,outcome,[4],inactive
same,AC50,[5],64.7 µM (active)
same,outcome,[6],inactive
same,outcome,[7],inactive
same,outcome,[8],inactive
same,outcome,[9],inactive
same,outcome,[10],inactive
same,AC50,[11],27.7 µM (active)
N#CSCSC#N,AC50,[11],41.4 µM (active)
COP(=O)(OC)OC(Br)C(Cl)(Cl)Br (configuration not stated),outcome,[11],inactive
CCCCSP(=O)(SCCCC)SCCCC,outcome,[11],inactive
CCC(CC)Nc1c([N+](=O)[O-])cc(C)c(C)c1[N+](=O)[O-],AC50,[12],8.22 µM (active) and 4.99 µM (active)
same,outcome,[1],inactive
same,outcome,[2],inactive
same,AC50,[3],266 nM (active) and 269 nM (active)
same,outcome,[13],inactive
same,outcome,[4],inactive
same,outcome,[5],inactive
same,outcome,[6],inactive
same,outcome,[7],inactive
same,outcome,[8],inactive
same,outcome,[9],inactive
same,outcome,[10],inactive
same,outcome,[11],inactive
C[Si](Cn1cncn1)(c1ccc(F)cc1)c1ccc(F)cc1,outcome,[11],inactive
Cc1cc(C2CC2)nc(Nc2ccccc2)n1,outcome,[11],inactive
CC(C)N(C(=O)SCC(Cl)=C(Cl)Cl)C(C)C,AC50,[11],39.8 µM (active)
Nc1c(Cl)cc([N+](=O)[O-])cc1Cl,AC50,[14],10.9 µM (active) and 17.4 µM (active)
same,outcome,[12],inactive
same,AC50,[1],25.7 µM (active) and 34.9 µM (active)
same,AC50,[2],11.9 µM (active) and 41.8 µM (active)
same,AC50,[3],10.8 µM (active) and 9.9 µM (active)
same,outcome,[13],inactive
same,outcome,[4],inactive
same,AC50,[5],23.6 µM (active) and 29.8 µM (active)
same,AC50,[7],48.3 µM (active)
same,outcome,[7],inactive
same,outcome,[15],inactive
same,AC50,[8],43.6 µM (active) and 22.8 µM (active)
same,AC50,[9],27.1 µM (active)
same,AC50,[10],27.6 µM (active) and 82.2 µM (active)
same,outcome,[11],inactive
CON=C(C(=O)OC)c1ccccc1CON=C(C)c1cccc(C(F)(F)F)c1,outcome,[11],inactive
CCCCOC(=O)c1ccccc1C(=O)O,outcome,[16],inactive
same,outcome,[17],inactive
same,outcome,[18],inactive
same,outcome,[19],inactive
same,outcome,[20],inactive
CCOP(=S)(OCC)OC(Cl)C(Cl)(Cl)Cl (configuration not stated),outcome,[11],inactive
CCOC(=O)COc1cc(-c2nn(C)c(OC(F)F)c2Cl)c(F)cc1Cl,outcome,[11],inactive
CCc1cccc(C)c1N(C(=O)CCl)C(C)COC (configuration not stated),outcome,[12],inactive
same,AC50,[1],55.8 µM (active)
same,AC50,[2],27.3 µM (active)
same,AC50,[3],3960 nM (active)
same,outcome,[13],inactive
same,outcome,[4],inactive
same,outcome,[6],inactive
same,outcome,[7],inactive
same,outcome,[9],inactive
